The campaign covered roughly 370,000 compounds. About 4,700 (1.3%) were called active. The sample holds actives, similar compounds and a random draw of the others, so the mix is not that of the screen. Unmarked numbers belong to inactive results.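 Rule for the calls: active = inhibition above the plate cutoff, the mean of all test compounds on that plate plus 3 SD (cut at about 35% in these data); inactive = the rest.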
Test: small molecules binding CAG repeat RNA – biochemical, fluorescence, primary screen (AID 651821);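 note: 0% = DMSO alone and 100% = 100 µM mitoxantrone as full dye displacement; higher means more dye released from RNA so lower well fluorescence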
Conditions: r(CAG) RNA repeat, TO-PRO-1 dye displacement fluorescence; at 3 µM; active compounds read high

Row | Compound | inhibition
1 | Cc1ccc(C)c(NC(=O)CCS(=O)(=O)c2ccccc2)c1 | 5.79%
2 | O=C1CCC2(CCC(c3ccc(Cl)cc3)CC2)N1CCO (centres undefined) | 0.01%
3 | COCCNC(=O)c1ccc2nc(Cc3ccc(OC)c(OC)c3)oc2c1 | -4.89%
4 | CCOC(=O)c1cnc(SCC(=O)Nc2cccc(OC)c2)nc1N | 1.08%
5 | C=CCN1C(=O)N(Cc2ccccc2)c2ccccc2S1(=O)=O | -0.57%
6 | CCCc1cc(=O)[nH]c(SCC(=O)Nc2ccc(S(=O)(=O)N3CCCC3)cc2)n1 | 15.7%
7 | N#Cc1c(-c2ccccc2)nc(SCc2ccc([N+](=O)[O-])cc2)[nH]c1=O | 74% (active)
8 | C=C(C)CNC(=S)Nc1ccc(S(=O)(=O)Nc2cnc3ccccc3n2)cc1 | 19.2%
9 | COc1ccc(-c2cc(-c3nnc(SCC(=O)Nc4cccc5ccccc45)n3N)[nH]n2)cc1 | 10.7%
10 | Cc1ccc(C(=O)c2ccc(N3CCN(C)CC3)c([N+](=O)[O-])c2)cc1 | -0.77%
11 | CO[C@@H]1[C@@H](OC(N)=O)[C@@H](O)C(Oc2ccc3c(O)c(NC(=O)c4ccc(O)c(CC=C(C)C)c4)c(=O)oc3c2C)OC1(C)C (some centres undefined) | 49.8% (active)
12 | CCN(CC)Cc1c(C(=O)OC)nnn1-c1nonc1N | -2.7%
13 | CSc1ccc(C=Nn2c(-c3ccc(F)cc3)n[nH]c2=S)cc1 | 45.4% (active)
14 | Cc1ccc(S(=O)(=O)N/N=C(\c2ccccc2)C2CC2)cc1 | -0.89%
15 | CN1C(=O)c2cc(NS(C)(=O)=O)ccc2OC[C@@H]2O[C@@H](CC(=O)NCc3ccc(-c4ccccc4)cc3)CC[C@H]21 | 4.86%
16 | COC(=O)c1cccc(Cn2ccc3ccc(-c4ccc5ccn(C(=O)C6CCCCC6)c5c4)cc32)c1 | 12.2%
17 | CC(C)(C)C(c1nc2ccccc2[nH]1)n1c(Cc2csc3ccccc23)nc2ccccc21 (centres undefined) | 6.22%
18 | CC(=O)c1ccc(Nc2nc(C(N)c3ccccc3Cl)cs2)cc1 (centres undefined) | 2.58%
19 | Cc1ccc(S(=O)(=O)CCC(=O)OCC(=O)N(C)C2CCS(=O)(=O)C2)cc1 (centres undefined) | 2.79%
20 | CCN1C(=O)N[C@@H]2C[C@H](C(=O)N3CCCC3)[C@H](C)[C@H](c3ccccc3)C[C@@H]21 | 1.47%
21 | Cc1cc(OC(=O)NCCc2ccc(F)cc2)ccc1F | 1.32%

Row | Compound | inhibition
22 | CCCCNC(=O)C[C@H]1C(=O)N(Cc2ccc(OC)cc2)C2=CCCC[C@@]21C(=O)OCC | -0.31%
23 | COC(=O)[C@]12C[C@H](CC(=O)NCCc3ccccc3OC)C(=O)N(Cc3ccco3)C1=C[C@H](C(C)C)O[C@@H]2C1CC1 | 3.46%
24 | Cc1cc(C)cc(OCC(=O)Nc2ccc(N3CCOCC3)cc2N2CCOCC2)c1 | -4.13%
25 | Cc1ccc(S(=O)(=O)NCCCn2ccnc2)cc1C(=O)NC(C)C | -1.64%
26 | CC1CCCCN1S(=O)(=O)c1ccc(C(=O)Nc2nnc(-c3cccs3)o2)cc1 (centres undefined) | 49% (active)
27 | O=C(O)c1ccccc1/C=N/Nc1ccc(S(=O)(=O)Nc2ccc(Cl)cc2)cc1[N+](=O)[O-] | 67% (active)
28 | O=C(c1cnn(-c2ccc(Cl)cc2)c1)c1ccccc1O | 2.23%
29 | CN(C)[C@H]1CCN(c2cccc3c2S(=O)(=O)N2CC[C@H](C2)O3)C1 | 1.39%
30 | COc1ccc(-n2c(SCC(=O)Nc3ccc4c(c3)OCCO4)nnc2-c2ccc(Cl)cc2)cc1 | 6.74%
31 | CC(=O)OC12CCCN(C1)/C(=C/c1ccncc1)C2 (centres undefined) | 3.52%
32 | CC(C)CNc1cccc2c1S(=O)(=O)N(Cc1cn(Cc3ccccc3C(F)(F)F)nn1)Cc1ccccc1O2 | 7.51%
33 | Cc1ccc(N)cc1CN1CCN(c2ncc(Cc3ccccc3)cn2)CC1 | 3.17%
34 | O=C(c1cn(-c2ccccc2)nc1-c1cccnc1)N1CCN(S(=O)(=O)c2ccccc2F)CC1 | 3.83%
35 | Cc1nnc(SCC(=O)Nc2ccc(S(=O)(=O)Nc3ccc(Cl)nn3)cc2)s1 | 16.9%
36 | COc1ccc(C(=O)OCCN(C)C2CN(Cc3cn(Cc4cccc(C)c4)nn3)S(=O)(=O)C2)cc1OC (centres undefined) | 0.03%
37 | COc1ccc(OC)c(NC(=O)CSc2nc(N)c(-c3ccccc3)c(=O)[nH]2)c1 | 4.81%
38 | CCc1ccc(NC(=O)CCNS(=O)(=O)c2cccs2)cc1 | -0.02%
39 | C[C@@H](NC(=O)c1ccccc1OCC(=O)Nc1ccc(I)cc1)C(=O)N(C)Cc1ccccc1 | 5.02%
40 | CN(Cc1ccc2nsnc2c1)Cc1nc(Cc2cccc(F)c2)no1 | -4.71%
41 | CC(C)(C)c1ccc(CSc2nnc(-c3cccs3)o2)cc1 | -0.86%
42 | COc1ccccc1/C=C/C=N/n1c(-c2ccc(Cl)cc2Cl)n[nH]c1=S | 36.1% (active)

Row | Compound | inhibition
43 | O=C(CSc1nnc(-c2ccccc2)n1Cc1ccco1)Nc1ccccc1-c1ccccc1 | 5.56%
44 | O=C(COc1ccc2c3c(c(=O)oc2c1)CCC3)NC1CCCCC1 | -4.24%
45 | CC(=O)Nc1nc2ncccn2c1-c1ccc(C(F)(F)F)cc1 | 0.83%
46 | COc1ccc(Cl)cc1NC(=O)COC(=O)C(CC(C)C)N1C(=O)C2CC=CCC2C1=O (centres undefined) | -0.39%
47 | O=S(=O)(Nc1ccc(O)c2ccccc12)c1ccc(OC(F)(F)F)cc1 | 39% (active)
48 | CCOC(=O)C1=C(C(=O)OCC)C2N(Cc3ccc(C#N)cc3)c3ccccc3[C@@]23C[C@@H](C(=O)OC)N(S(=O)(=O)c2ccc(F)cc2)C3=N1 (some centres undefined) | 15.6%
49 | COc1ccc(N(CC(=O)Nc2ccc(C)cc2C)S(=O)(=O)c2ccccc2[N+](=O)[O-])c(OC)c1 | 7.1%
50 | COc1cc(C(=S)NC2CCCCC2)ccc1O | 4.7%
51 | CN(C)C(=O)N1CCN(C(=O)[C@@H](Cc2ccccc2)NC(=O)[C@H]2O[C@@H](n3ccc(N)nc3=O)[C@H](O)[C@@H]2O)CC1 | 2.21%
52 | CC(=N\NC(=O)c1cc(Br)ccc1O)/C(=N/O)C(=O)Nc1ccccc1 | 36.5% (active)
53 | C=CCN1C(=O)[C@@H](CC(=O)N2CCN(C(=O)OCC)CC2)[C@]2(C(=O)OCC)CCCCC/C=C/12 | 1.94%
54 | O=C(c1cccnc1)N(c1cc2sc(=O)oc2c2ccccc12)S(=O)(=O)c1ccccc1 | 80.7% (active)
55 | O=C1CCCCC1C(=O)c1ccccc1 (centres undefined) | -0.64%
56 | O=C(Nc1nncs1)c1ccccc1NS(=O)(=O)c1cccs1 | 36.4% (active)
57 | Cc1ccc(-n2c(COc3ccccc3)nnc2SCC(=O)Nc2ccc3c(c2)OCCO3)cc1 | 7.21%
58 | NS(=O)(=O)c1ccc(NC(=O)COC(=O)C2(c3ccc(F)cc3)CCCC2)cc1 | 18.1%
59 | O=C(CSc1nc2ccccc2n1Cc1ccccc1)NNC(=S)Nc1ccccc1 | 31.7%
60 | COc1ccc(/C=C2\CC3(OC(C)=O)CCCN2C3)cc1 (centres undefined) | -0.3%
61 | Cc1ccc(NC(=O)CSc2nc(CSc3ccc(C)cc3)cc(=O)[nH]2)cc1 | 45.1% (active)
62 | CN(C)CC(=O)N[C@@H]1C[C@@H]2O[C@H](CO)CC[C@@H]2O[C@@H]1CCc1ccc(C#Cc2ccccc2)cc1 | 2.31%
63 | COc1cc(SC#N)ccc1N=Cc1c(C)[nH]n(-c2ccc(C)cc2)c1=O | 6.39%

Row | Compound | inhibition
64 | CCCCOCCCNC(=O)C[C@H]1C[C@@]2(C(=O)OC)C(=C[C@H](COCc3ccccc3)O[C@@H]2C)N(Cc2cccc3ccccc23)C1=O | 4.81%
65 | NS(=O)(=O)c1ccc(CNC(=S)NC(=O)c2ccco2)cc1 | 0.4%
66 | COc1ccc(S(=O)(=O)/N=C2\C=C(NS(=O)(=O)c3ccccc3)C(=O)c3ccccc32)cc1 | 63.6% (active)
67 | O=C1c2cccc3cccc(c23)C(=O)N1CCCCCc1n[nH]c(=S)o1 | 38.4% (active)
68 | CCC(=O)OCCCN1C(=O)CCC12CCC(c1ccccc1)CC2 (centres undefined) | -0.66%
69 | Cc1ccc(S(=O)(=O)NC(=O)COc2ccccc2C)cc1 | 1.07%
70 | CCSc1nc(-c2ccc(OC)cc2)cc(-c2ccc(OC)cc2)c1C#N | 0.76%
71 | CCOC(=O)C1=C(C)NC2=C(C(=O)CC(C)(C)C2)C1c1ccc2c(c1)OCO2 (centres undefined) | 1.3%
72 | Cc1cc(NS(=O)(=O)c2ccc(NC(=O)C(C)Oc3cccc(C)c3C)cc2)nc(C)n1 (centres undefined) | 18.4%
73 | Cc1ccc(NC(=O)N2CCC(c3nc4c(nnn4Cc4c(F)cccc4Cl)c(=O)[nH]3)CC2)cc1 | 3.25%
74 | Cc1cc(NS(=O)(=O)c2ccccc2)no1 | -0.66%
75 | CCCNC(=O)Nc1ccc2c(c1)C(=O)N(C)[C@H]1CC[C@H](CC(=O)NCC3CCCCC3)O[C@@H]1CO2 | 2.13%
76 | O=C(NC(Cc1c[nH]c2ccccc12)C(=O)O)/C(=C/c1ccco1)NC(=O)c1ccccc1 (centres undefined) | 20.3%
77 | Cc1cc(C)nc(NS(=O)(=O)c2ccc(N/C=C\C(=O)c3cccs3)cc2)n1 | 10.2%
78 | COc1cc(/C=C/C(=O)O)cc(S(=O)(=O)Nc2ccccc2SC)c1OC | 8.56%
79 | COc1ccc(NC(=O)CSc2nc(NS(=O)(=O)c3ccc(C)cc3)cc(=O)[nH]2)cc1 | 13.4%
80 | Cc1cc(/C=N/Nc2ccc([N+](=O)[O-])cn2)c(C)n1-c1cccc(C(=O)O)c1 | 47.8% (active)
81 | COc1cc(C(=O)Nn2c(CC(C)C)nc3ccccc3c2=O)cc(OC)c1OC | -4.74%
82 | COc1ccc(COC(=O)NC(C(=O)O)c2ccccc2)cc1 (centres undefined) | 41.2% (active)
83 | CCn1cc(C(=O)N2CCN(C3CCCCC3)CC2)c2cc(OC)c(OC)cc2c1=O | -10.2%
84 | Cn1c2c(c(=O)n(C)c1=O)CN(Cc1ccco1)CN2 | -0.1%

— PubChem BioAssay AID651821 (The Scripps Research Institute Molecular Screening Center, 2012)
